Assay results: PubChem BioAssay (NCATS)
Inconclusive results are not listed. Values without a mark were called inactive. The source made the active and inactive calls. The call rests on the fitted dose curve; in most records, active means well fitted curve in the direction sought with a large enough effect; inconclusive means small, poorly fitted or top-dose-only effect, or another doubt; inactive means no such curve, though single readings can be large; an effect the other way counts as inactive or inconclusive.

tested on: not listed separately; assay: Primary qHTS for inhibitors of nuclear receptor binding SET domain protein 2 (NSD2) in an RCH-ACV wild type WT cells (2C) (AID 1645877); settings: RCH-ACV (leukaemia line) NSD2 WT (2C) viability, CellTiter-Glo, 72 h; series mostly up to 44.9 µM; activity change, negative = cell killing: at the top concentration; further: nearly all actives have a fitted effect of over 70% in size; further: potency means the concentration at half of the fitted maximal effect; on activity change, negative = cell killing: on the % scale 0 is the no-effect control and ±100 the full control effect

Row | Compound | Potency | activity change, negative = cell killing
1 | CCc1ccc2nc(Nc3cc(Cc4ccccc4)nc(NC4CCC(O)CC4)n3)sc2c1 (stereo unspecified) | 23.5 µM (active) | –
2 | Cc1cc(O[C@@H](CCC(F)(F)F)c2ccc(C(=O)NCCC(=O)O)cc2)cc(C)c1-c1ccc(C(C)(C)C)cc1 | – | -21.9%
3 | CNC(=O)CCc1cc(-c2ccc(-c3ccc(C(F)(F)F)cc3)cc2)n(-c2ccc(N3CCNCC3)cc2)n1 | – | -93.2%
4 | CN1CCN(CCCNc2ncc(Cl)c(-c3cc4c(C(=O)NC5CC5)cccc4s3)n2)CC1 | 23.5 µM (active) | –
5 | CO[C@H]1/C=C/O[C@@]2(C)Oc3c(C)c(O)c4c(O)c(c(/C=N/N5CCN(C)CC5)c(O)c4c3C2=O)NC(=O)/C(C)=C\C=C\[C@H](C)[C@H](O)[C@@H](C)[C@@H](O)[C@@H](C)[C@H](OC(C)=O)[C@@H]1C | 16.6 µM (active) | –

target: Rap guanine nucleotide exchange factor 3 (Homo sapiens) (UniProt O95398); assay: Confirmatory qHTS for antagonist of cAMP-regulated guanine nucleotide exchange factor 3 (EPAC1) (AID 1645880); settings: EPAC1 Rap1B-BODIPY-GDP exchange, fluorescence; series mostly up to 115 µM; activity, negative = inhibition: at the top concentration; further: nearly all actives have a fitted effect of over 55% in size; further: potency means the concentration at half of the fitted maximal effect;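 on activity, negative = inhibition: plate controls were DMSO only for no effect and full effect of the ATA control for full effect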
Sequence (O95398 whole entry, looked up): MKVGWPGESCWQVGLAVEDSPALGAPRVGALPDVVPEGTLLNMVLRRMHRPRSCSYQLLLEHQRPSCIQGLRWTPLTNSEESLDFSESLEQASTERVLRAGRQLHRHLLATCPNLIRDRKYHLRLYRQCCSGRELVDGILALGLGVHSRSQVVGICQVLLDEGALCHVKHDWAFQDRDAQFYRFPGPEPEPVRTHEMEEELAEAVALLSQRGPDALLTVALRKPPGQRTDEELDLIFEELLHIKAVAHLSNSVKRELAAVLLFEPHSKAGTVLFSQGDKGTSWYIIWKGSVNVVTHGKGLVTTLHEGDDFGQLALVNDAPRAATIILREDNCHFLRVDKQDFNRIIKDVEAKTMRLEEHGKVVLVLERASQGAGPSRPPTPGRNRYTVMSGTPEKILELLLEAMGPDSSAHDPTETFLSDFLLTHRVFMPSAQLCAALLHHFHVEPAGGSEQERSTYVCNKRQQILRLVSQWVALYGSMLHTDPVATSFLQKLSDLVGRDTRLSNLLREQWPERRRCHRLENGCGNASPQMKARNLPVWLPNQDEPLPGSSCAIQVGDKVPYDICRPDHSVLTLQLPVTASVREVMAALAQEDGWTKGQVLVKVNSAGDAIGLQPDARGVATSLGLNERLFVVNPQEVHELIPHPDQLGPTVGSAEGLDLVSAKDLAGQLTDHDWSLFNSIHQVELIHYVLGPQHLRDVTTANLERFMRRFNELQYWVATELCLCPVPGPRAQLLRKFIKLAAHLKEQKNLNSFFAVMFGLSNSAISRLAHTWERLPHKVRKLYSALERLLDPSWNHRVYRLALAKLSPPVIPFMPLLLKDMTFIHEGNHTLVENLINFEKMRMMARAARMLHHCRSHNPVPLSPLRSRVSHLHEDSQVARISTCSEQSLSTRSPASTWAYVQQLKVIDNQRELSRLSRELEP
Procedure, shortened: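 Released BODIPY-GDP fluoresces less than Rap1-bound BODIPY-GDP; the signal is followed at 480/540 nm at 5-min intervals over 30 min, after 5 min at room temperature. Reactions contain 100 nM EPAC1, 250 nM RAP1B-BODIPY-GDP and 50 uM GDP; results are normalized to ATA and DMSO.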

Row | Compound | activity, negative = inhibition | Potency
6 | C(=C\c1ccnc2ccccc12)/c1ccc2ccccc2n1 | -6.9% | –
7 | C/C=C(\C)C(=O)OC1C(OC(=O)C2(C)OC2C)c2cc3ccc(=O)oc3cc2OC1(C)C (stereo unspecified) | -19.5% | –
8 | Cc1[nH]c2ccccc2c1/C=C/c1ccc2ccccc2n1 | -14.7% | –
9 | Cc1ccc2c(/C=C/c3c[nH]c4ccccc34)ccnc2c1C | -10.8% | –
10 | Cc1cccc(N(C(=O)c2csnn2)C(C(=O)NCc2ccccc2)c2cccs2)c1 (stereo unspecified) | -24.1% | –
11 | Cc1ccc(CN2C(=O)CSC2c2ccc(F)cc2)cc1 (stereo unspecified) | -21.3% | –
12 | CN(CCc1ccccc1)C(=O)c1cc(COc2cccc(C(F)(F)F)c2)on1 | -26.4% | –
13 | Cc1ccc(C2SCC(=O)N2Cc2ccccc2)cc1 (stereo unspecified) | -25.4% | –
14 | CC(C)(C)[C@H]1CCC(=O)N([C@H](CN=[N+]=[N-])Cc2ccccc2)CC1 | -17% | –
15 | Cc1cc(C)c2nccc(/C=C/c3ccc(N(C)C)cc3)c2c1 | -4.06% | –
16 | CN1CC(O)C2=CC(=O)C(=O)C=C21 (stereo unspecified) | – | 2.8 µM (active)
17 | COc1ccc(Cl)cc1NC(=O)CN(C)Cc1cccs1 | -28.4% | –
18 | C[C@@H]1CCC(=O)N(CC[C@H](Oc2ccccc2)c2ccccc2)CC1 | -24.6% | –
19 | O=C1CCN(Cc2ccccc2)CCN1[C@H](COc1ccccc1)Cc1ccccc1 | -8.39% | –
20 | Cc1ccc2c(/C=C/c3ccc(N(C)C)cc3)ccnc2c1C | -10.9% | –
21 | CN(C)c1ccc(/C=C/c2c(Cl)cnc3ccccc23)cc1 | -4.86% | –
22 | O=C(CN1Cc2ccccc2OC(c2ccsc2)C1)N1CCN(Cc2ccc3c(c2)OCO3)CC1 (stereo unspecified) | -16.9% | –

Row | Compound | activity, negative = inhibition | Potency
23 | CC(=O)C(C(c1ccccc1)c1c[nH]c2ccccc12)[N+](=O)[O-] (stereo unspecified) | -12% | –
24 | CC1COc2ccccc2N1S(=O)(=O)c1cc(Cl)ccc1Cl (stereo unspecified) | -12.3% | –
25 | Nc1cc(N)cc(N)c1 | – | 28 µM (active)
26 | Cc1ccc2nccc(/C=C/c3ccc(N(C)C)cc3)c2c1 | -7.2% | –
27 | Cc1ccc(S(=O)(=O)N2[C@@H](c3cccc(Cl)c3)C(C(=O)O)=CC[C@H]2c2ccc(C(C)C)cc2)cc1 | – | 67.5 µM (active)
28 | Cc1cc(/C=C/c2ccnc3ccccc23)ccc1N(C)C | -14.1% | –
29 | COC(=O)c1cc(Br)c(=O)n(CCC2=CCCCC2)c1 | -23.1% | –
30 | Cc1cc(C(=O)NCc2nc(-c3cccc(NC(=O)c4ccccc4)c3)oc2C)nc(C)n1 | -11.2% | –
31 | COc1cc(OC)c2c(-c3ccccc3)cc(=O)oc2c1 | -14.2% | –
32 | Cc1cc(C)cc(NC(=O)c2sc3nc(-c4ccccc4)cn3c2C)c1 | -19.6% | –
33 | CCc1ccc([C@@H]2CC=C(C(=O)O)[C@H](c3ccc(Br)cc3)N2S(=O)(=O)c2ccc(C)cc2)cc1 | – | 17.8 µM (active)
34 | COc1ccc(C(=O)c2ccc(OC)cc2OC)cc1 | -19.6% | –
35 | CCOC(=O)c1ccc(N(C(=O)c2ccccc2)c2ccccc2)cc1 | -4.28% | –
36 | Cn1cc(/C=C/c2ccc3ccccc3n2)c2ccccc21 | -13.3% | –
37 | COc1ccc(SC[C@H](Cc2ccccc2)N2CC[C@@H](C)CCC2=O)cc1 | -12.2% | –
38 | Cc1cnc2ccccc2c1/C=C/c1ccc(N(C)C)cc1 | -15% | –
39 | CCOC(=O)C1CCCN(C(=O)c2cnn(-c3nccc(-c4cc(C)sc4C)n3)c2C)C1 (stereo unspecified) | -12.1% | –

target: Rap guanine nucleotide exchange factor 3 (Homo sapiens) (UniProt O95398); assay: Confirmatory qHTS for agonist of cAMP-regulated guanine nucleotide exchange factor 3 (EPAC1) (AID 1645881); settings: EPAC1 Rap1B BODIPY-GDP exchange fluorescence; series mostly up to 154 µM; activation: at the top concentration;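 further: EPAC1 catalysed release of BODIPY-GDP from Rap1B seen as fluorescence loss; 100% = effect of cAMP agonist control; nearly all actives have a fitted effect of over 75% in size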

Row | Compound | activation
40 | C(=C\c1ccnc2ccccc12)/c1ccc2ccccc2n1 | 9.15%
41 | C/C=C(\C)C(=O)OC1C(OC(=O)C2(C)OC2C)c2cc3ccc(=O)oc3cc2OC1(C)C (stereo unspecified) | -9.47%
42 | Cc1[nH]c2ccccc2c1/C=C/c1ccc2ccccc2n1 | -6.68%
43 | Cc1ccc2c(/C=C/c3c[nH]c4ccccc34)ccnc2c1C | -3.38%
44 | Cc1cccc(N(C(=O)c2csnn2)C(C(=O)NCc2ccccc2)c2cccs2)c1 (stereo unspecified) | 1.62%
45 | Cc1ccc(CN2C(=O)CSC2c2ccc(F)cc2)cc1 (stereo unspecified) | 11.2%
46 | CN(CCc1ccccc1)C(=O)c1cc(COc2cccc(C(F)(F)F)c2)on1 | -1.47%
47 | Cc1ccc(C2SCC(=O)N2Cc2ccccc2)cc1 (stereo unspecified) | 11.2%
48 | CC(C)(C)[C@H]1CCC(=O)N([C@H](CN=[N+]=[N-])Cc2ccccc2)CC1 | 7.91%
49 | Cc1cc(C)c2nccc(/C=C/c3ccc(N(C)C)cc3)c2c1 | 20.8%
50 | CN1CC(O)C2=CC(=O)C(=O)C=C21 (stereo unspecified) | -2.8%
51 | COc1ccc(Cl)cc1NC(=O)CN(C)Cc1cccs1 | 19.8%
52 | C[C@@H]1CCC(=O)N(CC[C@H](Oc2ccccc2)c2ccccc2)CC1 | 3.5%
53 | O=C1CCN(Cc2ccccc2)CCN1[C@H](COc1ccccc1)Cc1ccccc1 | 10.2%
54 | Cc1ccc2c(/C=C/c3ccc(N(C)C)cc3)ccnc2c1C | 5.43%
55 | CN(C)c1ccc(/C=C/c2c(Cl)cnc3ccccc23)cc1 | 0.617%

Row | Compound | activation
56 | O=C(CN1Cc2ccccc2OC(c2ccsc2)C1)N1CCN(Cc2ccc3c(c2)OCO3)CC1 (stereo unspecified) | 7.82%
57 | CC(=O)C(C(c1ccccc1)c1c[nH]c2ccccc12)[N+](=O)[O-] (stereo unspecified) | 28.1%
58 | CC1COc2ccccc2N1S(=O)(=O)c1cc(Cl)ccc1Cl (stereo unspecified) | 24.9%
59 | Cc1ccc2nccc(/C=C/c3ccc(N(C)C)cc3)c2c1 | 11.3%
60 | Cc1ccc(S(=O)(=O)N2[C@@H](c3cccc(Cl)c3)C(C(=O)O)=CC[C@H]2c2ccc(C(C)C)cc2)cc1 | -20%
61 | Cc1cc(/C=C/c2ccnc3ccccc23)ccc1N(C)C | 7.43%
62 | COC(=O)c1cc(Br)c(=O)n(CCC2=CCCCC2)c1 | 3.44%
63 | Cc1cc(C(=O)NCc2nc(-c3cccc(NC(=O)c4ccccc4)c3)oc2C)nc(C)n1 | -1.58%
64 | COc1cc(OC)c2c(-c3ccccc3)cc(=O)oc2c1 | -2.27%
65 | Cc1cc(C)cc(NC(=O)c2sc3nc(-c4ccccc4)cn3c2C)c1 | 11.7%
66 | CCc1ccc([C@@H]2CC=C(C(=O)O)[C@H](c3ccc(Br)cc3)N2S(=O)(=O)c2ccc(C)cc2)cc1 | -16.2%
67 | COc1ccc(C(=O)c2ccc(OC)cc2OC)cc1 | 9.13%
68 | CCOC(=O)c1ccc(N(C(=O)c2ccccc2)c2ccccc2)cc1 | 18.7%
69 | Cn1cc(/C=C/c2ccc3ccccc3n2)c2ccccc21 | -3.19%
70 | Cc1cnc2ccccc2c1/C=C/c1ccc(N(C)C)cc1 | 9.16%
71 | CCOC(=O)C1CCCN(C(=O)c2cnn(-c3nccc(-c4cc(C)sc4C)n3)c2C)C1 (stereo unspecified) | -0.0545%
